VACV Venus inh: inhibitors of vaccinia virus (Venus reporter). Vaccinia virus Venus reporter expression, fluorescence. Potency, µM (titrated, usually from 36.5 µM), for inactives: top-dose activity change, negative = inhibition, actives largely listed as inhibitors. actives 0.46% (n = 330,000). AID 720580; calls by dose curve; tested in A549 cells; further: potency means the concentration at half of the fitted maximal effect; nearly all actives have a fitted effect of over 30% in size
HCMV antiviral: inhibitors of human cytomegalovirus. actives 4.5% (n = 410,000). activity change, negative = inhibition, % at 57.5 µM. HFF cells, HCMV-luciferase reporter, 72 h; stronger effect = lower value; in the data active means activity change below about -60%; inconclusive means no clear call, values can overlap the other calls; inactive means above about -39%
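Two-dose cell screen: HFF monolayers treated with compounds and infected with luciferase-expressing HCMV at 1 PFU/cell, 72 h at 37C, then lysed for luciferase measurement.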
Vaccinia mCherry: inhibitors of vaccinia virus infection (mCherry reporter signal). Potency, µM (titrated, usually from 36.5 µM), for inactives: top-dose activity change, negative = inhibition, actives largely listed as inhibitors. Vaccinia virus mCherry reporter infection, fluorescence. actives 0.63% (n = 310,000); calls by dose curve; tested in A549 cells; further: potency means the concentration at half of the fitted maximal effect; nearly all actives have a fitted effect of over 35% in size
Lassa entry inh: Lassa virus entry inhibition; Lassa virus pseudotype entry inhibition, cell reporter; Potency, µM (highest dose often 37.9 µM), without a hit: at the highest dose activity change, negative = inhibition, usual class: inhibitors; actives 1.2% (n = 300,000); calls by dose curve; tested in HEK293 cells; further: potency means the concentration at half of the fitted maximal effect; nearly all actives have a fitted effect of over 50% in size
HCV inh: HCV inhibition; Huh7.5.1 HCVcc-Cre infection, luciferase reporter, 44 h; Potency, µM (highest dose often 41.8 µM), for the others: at the top dose activity change, negative = inhibition, actives largely listed as inhibitors; actives 3.4% (n = 340,000); AID 651820; active means well fitted inhibition curve with a large enough effect; inconclusive means small, poorly fitted or top-dose-only effect, or another doubt; inactive means no such curve, though single readings can be large or run the other way; further: potency means the concentration at half of the fitted maximal effect
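Antiviral activity was scored by luciferase reporter output from cells infected with HCVcc-Cre (~0.5 moi) in presence of compound, 44 h infection period, cells seeded 1,000/well 4 h prior.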
MARV entry inh: inhibitors of Marburg virus binding or cell entry; Potency, µM (highest dose often 37.8 µM), for the others: top-dose activity change, negative = inhibition, most hits filed as inhibitors; Marburg virus pseudotyped entry inhibition, cell reporter; AID 540276; actives 1.8% (n = 300,000); calls by dose curve; tested in HEK293 cells; further: potency means the concentration at half of the fitted maximal effect
Numbers without * were called inactive; i = inactive; ? = inconclusive; · = not tested or not shown; + = active, no number; [ ] = another dose, or the depositor's remark. Shown are actives, neighbours in structure and some others; about 7.8% of the full set was active somewhere. On the % scale 0 is the no-effect control and ±100 the full control effect.

SMILES	VACV Venus inh	HCMV antiviral	Vaccinia mCherry	Lassa entry inh	HCV inh	MARV entry inh
CN(c1ccc(Cl)cc1)c1cc(=O)n(C)c2ccccc12	-26.6%	80.7	-23.6%	?	10µM*	-15.3%
COC(=O)[C@H](C)N(Cc1ccc(Cl)c(Cl)c1)S(=O)(=O)CCN1CCN(c2ccccc2)CC1	?	-12.0	14.1µM*	·	?	·
Cc1ccc(-n2nnc(-c3nc(-c4cccs4)no3)c2N)cc1C	-8.1%[7.34 µM]	-24.1	-5.0%[7.34 µM]	18.5%[46.1 µM]	·	·
CC(=O)N(C)c1ccc(/C=C2\C=Cc3ccccc32)cc1	-16.0%	·	14.9%	·	·	·
COc1ccccc1N1CCN(C(=O)CCc2c(C)nn(-c3ccc(N4CCCC4)nn3)c2C)CC1	-9.3%	11.0	-8.9%	-3.3%[46.1 µM]	·	·
CCN(CC)CCNC(=O)c1[nH]c2ccc(OCc3ccccc3)cc2c1C	?	?	?	?	10µM*	?
COc1ccc(/C=C/C(=O)C2C(=O)C=C(C)OC2=O)cc1O (configuration not stated)	13.1%	-76.7*	-13.9%	-3.1%	-1.5%	-21.2%
O=C(COc1ccc([N+](=O)[O-])cc1)Nc1nc2c(s1)CCCC2	-4.6%	21.5	-4.1%	-12.1%[46.1 µM]	·	-2.6%[46.1 µM]
COc1ccc(C(=O)COC(=O)c2cc(-c3cccs3)nc3ccccc23)cc1	-2.5%	11.1	-9.6%	11.2µM*	·	1.5%[46.1 µM]
COc1cccc(NC(=O)CCSc2nc(-c3ccco3)cc(C(F)(F)F)n2)c1	-10.0%	-17.0	-14.7%	8.2%[46.1 µM]	·	-7.0%[46.1 µM]
CCCc1cc(=O)[nH]c(SCC(=O)Nc2sc3c(c2C#N)CCC(C)C3)n1 (configuration not stated)	-23.7%	-61.0*	-4.3%	-10.0%[46.1 µM]	-1.8%	33.2%[46.1 µM]
COc1ccc(CN2CCCC(n3cc(C(=O)N4CCCCC4)nn3)C2)c(OC)c1 (configuration not stated)	8.6%	·	-10.3%	·	·	·
COc1ccc(C2c3c(-c4ccccc4O)n[nH]c3C(=O)N2Cc2ccco2)cc1OC (configuration not stated)	-16.7%	-30.7	-2.7%	?	-1.3%	-13.8%[46.1 µM]
Cc1nn(C)c2c1c(C(F)(F)F)cc(=O)n2CC(=O)N1CCC(C)CC1	0.8%	-2.5	12.0%	19.2%[46.1 µM]	·	·
CCOc1ccc(NC(=O)C2CCN(S(=O)(=O)c3c(C)noc3/C=C/c3c(C)cc(C)cc3C)CC2)cc1	-19.0%[7.34 µM]	?	-17.8%[7.34 µM]	6.3%[46.1 µM]	·	·
Cc1cc(NC(=O)CCS(=O)(=O)c2nc(-c3ccccc3)cc(C(F)(F)F)n2)no1	?	-104.2*	·	?	10µM*	?
Cc1ccc(NC(=O)Cn2c(=O)n(Cc3ccco3)c(=O)c3sc4ccccc4c32)cc1C	-13.4%	-2.6	-15.2%	4.2%[46.1 µM]	·	5.5%[46.1 µM]
CC(C)OC(=O)c1cc(NC(=O)c2nn(C)cc2Br)cc(C(=O)OC(C)C)c1	-2.6%	12.4	-12.6%	5.17µM*	?	?
Cc1ccc(/C=N/Nc2nnc(Cl)c3ccccc23)cc1	3.8%	27.9	-14.0%	?	-18.9%	10µM*
CCOCCCN(C(=O)Nc1ccc(Cl)cc1)C1CCN(C(C)=O)CC1	-14.5%	9.0	-11.3%	3.2%[46.1 µM]	·	·
O=C(CCCOc1ccc(Cl)cc1Cl)Nc1ccccc1C(=O)O	22.7%	-27.5	-0.6%	?	8.4%	3.16µM*
CC(=O)N1c2ccc(S(=O)(=O)NCCC(=O)NCCc3ccc(C)cc3)cc2CC1C (configuration not stated)	-11.5%[7.34 µM]	0.0	i[7.34 µM]	·	?	·
C1CCC(NC2=NCCO2)CC1	?	-33.0	-28.7%	·	·	·
O=C(NCc1nc(-c2ccc(C(F)(F)F)cc2)no1)Nc1ccc(OC(F)(F)F)cc1	?	-97.1*	?	?	?	?
CC(=O)OC[C@H]1O[C@H](C/C=N/OCC[C@@H]2C=C[C@H](OC(C)=O)[C@@H](COC(C)=O)O2)C=C[C@@H]1OC(C)=O	·	·	·	·	·	10.3%[14.2 µM]
SMILES	VACV Venus inh	HCMV antiviral	Vaccinia mCherry	Lassa entry inh	HCV inh	MARV entry inh
CCOC(=O)c1ccc(P(=O)(c2ccccc2)c2ccccc2)cc1	·	-96.5*	·	·	-0.3%	·
Cc1cc(Nc2cccc(C(F)(F)F)c2)nc2ccc(NC(=O)c3ccc(N(C)C)cc3)cc12	?	-22.1	?	2.8%[46.1 µM]	·	?
COc1ccc(N2CCN(C(=O)CSc3nc4[nH]ncc4c(=O)n3-c3ccc(Br)cc3)CC2)cc1	-23.9%	-63.4*	?	·	?	·
O=C1C(c2cc(=O)c3ccccc3[nH]2)=C(O)c2ccccc21	?	12.7	?	?	8.1%	5.62µM*
COc1ccc(-c2cc(C(F)(F)F)nc(S(=O)(=O)CCCC(=O)Nc3ccccc3C(F)(F)F)n2)cc1OC	-15.8%	-99.7*	-17.7%	0.1%[46.1 µM]	·	-19.4%[46.1 µM]
COc1ccc2cc3cc(C(=O)Nc4ccc5c(c4)OCCO5)oc3nc2c1	-29.0%	-18.5	-14.5%	?	11.2µM*	?
CCc1ccccc1N(C)C(=O)c1cn(-c2cccc(OC)c2)c(=O)c2ccccc12	-13.1%	?	-9.5%	9.9%[46.1 µM]	·	·
Clc1ccc2c(NCCNC3CCCCC3)ccnc2c1	?	-83.6*	-12.8%	?	7.94µM*	1.58µM*
COc1ccc2[nH]c3c(NCCN(C(C)C)C(C)C)ncnc3c2c1	-6.3%	11.8	·	-8.7%	?	11.2µM*
CCc1ccccc1NC(=S)N1CCN(c2ccccn2)CC1	-10.4%	-102.4*	-9.0%	?	4.6%	-0.5%
O=C(N/N=C/c1ccccn1)c1cc(-c2ccc(Br)cc2)nc2ccccc12	?	-99.6*	?	?	?	?
CCN(CC)S(=O)(=O)c1ccc(N2CCN(c3ccccc3O)CC2)nc1	-9.2%	-39.9	?	-21.4%[46.1 µM]	11.2µM*	?
CCCN(CC(=O)Nc1ccccc1Br)CC(=O)Nc1ccc(F)c(F)c1F	-19.2%	-6.0	-8.5%	-13.4%	?	?
CCOc1ccc2nc(NC(=O)CSc3cn[nH]n3)sc2c1	-17.8%	90.0	-17.6%	?	?	?
O=C(NC(Cc1c[nH]c2ccccc12)C(=O)O)c1cccs1 (configuration not stated)	-4.6%	-9.9	-0.8%	-5.5%	24.8%	-1.9%[14.2 µM]
O=C(Nc1cccc2ncccc12)c1cccc(Br)c1	-16.0%	-13.1	-5.4%	-6.5%[46.1 µM]	-14.6%	-26.8%[46.1 µM]
CC(=O)Nc1ccc(C=NNc2nnc(NN=Cc3ccc(NC(C)=O)cc3)c3ccccc23)cc1	-25.4%	-6.1	-22.8%	1.58µM*	22.4µM*	?
Cc1n[nH]c(=S)n1Cc1ccccc1	-6.0%	-82.2*	-20.6%	·	18.9%	·
N#Cc1cccc(NC(=O)CSc2ccc3c4c(cccc24)C(=O)c2ccccc2-3)c1	17.6%	?	-14.6%	?	8.91µM*	?
O=S(=O)(NC1CCCCC1N1CCN(c2ccc(F)cc2)CC1)c1ccccc1 (configuration not stated)	·	+	·	·	?	·
Cc1noc(C)c1S(=O)(=O)N1CCC(C(=O)N2CCN(c3ccccc3Cl)CC2)CC1	-14.5%	-2.1	-15.8%	9.6%	-9.4%	3.0%
Cc1ccc(-c2cc(-c3ccccc3O)nc(N/N=C/c3cccnc3)n2)cc1	4.9%	?	-14.3%	-21.5%	0.562µM*	-13.3%
